ssDAF12 agonist: S. stercoralis DAF-12 nuclear receptor activators, primary screen, cell-based, luminescence, HEK293, GRIP1 co-expression, lit1-tk-luc; Nuclear hormone receptor DAF-12 (Strongyloides stercoralis); HEK293 ssDAF-12/GRIP1 lit1-tk-luc reporter; % of 3 µM dafachronic acid response; activation, % at 6.8 µM; 1% of 370,000 active;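 active = activation above the mean over all tested compounds plus 3 SD, cut at about 0.9% in these data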
DAX1 inh-1: DAX1 (NR0B1) inhibitors, primary screen, cell-based, HEK293, Gal4-DAX1, luciferase luminescence | Nuclear receptor subfamily 0 group B member 1 (Homo sapiens), P51843 | HEK293 Gal4-DAX1 luciferase reporter | inhibition, % at 6.75 µM | 0.99% of 340,000 active;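 active = inhibition above the mean over all tested compounds plus 3 SD, cut at about 4.2% in these data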;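 note: inhibition shows as a rise in luminescence from relieved DAX1 repression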
Target sequence (P51843 207-470 limits assumed): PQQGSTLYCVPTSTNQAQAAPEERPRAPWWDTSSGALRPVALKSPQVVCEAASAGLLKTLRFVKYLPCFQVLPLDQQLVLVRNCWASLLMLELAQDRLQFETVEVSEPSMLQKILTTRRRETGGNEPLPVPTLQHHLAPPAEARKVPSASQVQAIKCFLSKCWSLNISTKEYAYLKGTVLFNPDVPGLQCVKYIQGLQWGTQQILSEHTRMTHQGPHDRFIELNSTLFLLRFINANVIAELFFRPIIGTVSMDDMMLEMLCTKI
DAX1 inh-2: DAX1 (NR0B1) inhibitors on StAR promoter, primary screen, cell-based, luminescence, SF-1 (NR5A1), full-length DAX-1. HEK293T StAR-luciferase reporter, SF-1/DAX-1 repression relief. 1.1% of 370,000 active. inhibition, % at 6.8 µM. AID 652010, 2013;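 active = inhibition above the mean over all tested compounds plus 3 SD, cut at about 3.6% in these data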;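 note: higher inhibition means more luminescence from relief of DAX-1 repression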
NR1D1 modulator: modulators of Rev-erb alpha DNA binding, primary screen, biochemical, FITC-DNA, fluorescence polarization, uHTS. Rev-erbα–FITC-DNA binding, 90 min. activity, % at 10 µM. 0.79% of 370,000 active. AID 1259318, 2017;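 active = activity above about 14%, limit read from the data; passing the limit was not always enough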
hcDAF12 agonist: H. contortus DAF-12 nuclear receptor activators, primary screen, cell-based, luminescence, HEK293, lit1-tk-luc reporter; 1.4% of 370,000 active; activation, % at 6.8 µM; HEK293 hcDAF-12 lit1-tk-luc reporter; 0% DMSO, 100% Δ7-dafachronic acid;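 active = activation above the mean of all tested compounds plus 3 SD, cut at about 5.5% in these data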
hgDAF-12 ag: H. glycines DAF-12 receptor agonists, primary screen, cell-based, luminescence, HEK293, GAL4 fusion, UAS-luciferase | HEK293 GAL4-hgDAF12 UAS-luciferase reporter, agonist luminescence; normalized to butyrate control | 1.8% of 370,000 active | Nuclear hormone receptor DAF-12 (Heterodera glycines), GAL4 fusion | activation, % at 6.8 µM;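 active = activation above a cutoff set at the mean of all screened compounds plus 3 SD, cut at about 10% in these data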
LXRb hcDAF ctr: LXR agonists, Gal4 luciferase reporter, confirmation, counter-screen for hcDAF-12 agonist project, cell-based, luminescence, HEK293, H. contortus campaign. shares compounds with hcDAF12 agonist. HEK293 Gal4-LXR tk-luc reporter, 24 h; normalized: DMSO 0%, positive control 100%. activation, % at 6.8 µM. 3,400 tested, under 10 active. AID 743027, 2013;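 active = mean percent activation of the reporter above a cutoff set as the average over tested compounds plus their standard deviation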
hcDAF12 ag: H. contortus DAF-12 receptor agonists, confirmation, cell-based, luminescence, HEK293, lit1-tk-luc, triplicate. shares compounds with hcDAF12 agonist. HEK293 hcDAF-12 lit1-tk-luc reporter; % of Δ7-dafachronic acid response. activation, % at 6.8 µM. 61% of 3,400 active;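 active = mean activation across triplicate tests above the threshold derived from the earlier primary screen, cut at about 5.5% in these data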
Each line names hits and unclear results; the compound was inactive in the other large screens (follow-up assays come after a bar, where shown). Compounds with a hit are over-represented: about 4.8% of the library has one in this group of screens.

O=C1c2[nH]nc(-c3ccccc3)c2C(c2cccc(C(F)(F)F)c2)N1c1ccccc1 (stereo not given)	none (no result: DAX1 inh-1)
O=c1c(=NNc2ccccc2Cl)c(=O)c2ccccc12	hcDAF12 agonist 7.9 (no result: NR1D1 modulator) | LXRb hcDAF ctr inactive | hcDAF12 ag 23.7
CC(C)COc1ccc(-c2csc(N3CCC(C(N)=O)CC3)n2)cc1	none (no result: DAX1 inh-1, DAX1 inh-2)
CC(C)N1CCCCC(NC(=O)c2ccccc2)C1=O (stereo not given)	none (no result: DAX1 inh-1)
O=C(NCc1ccccc1)[C@@H]1CCCN1C(=O)[C@H]1CCCN1C(=O)c1ccc(F)c(C(F)(F)F)c1	none (no result: DAX1 inh-1)
O=C(CSc1cn(CC(=O)N2CCOCC2)c2ccccc12)N1CCOCC1	none
Cc1nn(-c2cccc(C(F)(F)F)c2)c(Cl)c1/C=N/Nc1cccc(C(=O)O)c1	DAX1 inh-2 3.7, hcDAF12 agonist 10, hgDAF-12 ag 13 | LXRb hcDAF ctr inactive | hcDAF12 ag 9.5
C=CCN(Cc1ccc2c(c1)OCO2)C(C#CCCCC)C(C)C (stereo not given)	none (no result: DAX1 inh-1, DAX1 inh-2)
Cc1nc2ccccc2c(=O)n1NC(=O)c1ccc(Cl)c(Cl)c1	none
COC(=O)COc1ccc(C)cc1-n1nc2ccccc2n1	none
O=C(Cc1c[nH]c2ccccc12)Nc1nccs1	none
CCCc1nc2oc3ccccc3c(=O)c2c(=O)n1-c1ccccc1	ssDAF12 agonist 1.2, hcDAF12 agonist 9.5 (no result: DAX1 inh-1) | LXRb hcDAF ctr inactive | hcDAF12 ag 8.0
CCc1cc2c(N[C@@H](Cc3c[nH]c4ccccc34)C(=O)O)ncnc2s1	hcDAF12 agonist 8.0 | LXRb hcDAF ctr inactive | hcDAF12 ag inactive
COc1ccccc1CC(=O)Nc1cc(Cl)ccc1O	none
O=C(Nc1nc2c(F)cc(F)cc2s1)c1ccccn1	hcDAF12 agonist 7.0, hgDAF-12 ag 13 | LXRb hcDAF ctr inactive | hcDAF12 ag inactive
O=C(Nc1nc2ccccc2s1)C1CCCO1 (stereo not given)	hcDAF12 agonist 7.5 | LXRb hcDAF ctr inactive | hcDAF12 ag 6.7
O=C(CSc1nnc(COc2ccccc2)n1-c1ccc(Cl)cc1)Nc1ccc2c(c1)OCCO2	none (no result: DAX1 inh-1)
O=C(Nc1ccccc1N1CCCCC1)c1ccc(Cl)c([N+](=O)[O-])c1	none
COc1cc(CNc2ccc(N3CCCC3)cc2)ccc1OCc1ccccc1	hcDAF12 agonist 7.7 | LXRb hcDAF ctr inactive | hcDAF12 ag 5.9
O=C(Nc1ccccc1C(=O)O)c1ccc(NC(=O)C2CC2)cc1	none
CC(C)[C@H](NC(=O)CC1CCCC1)C(=O)N1CCC[C@H]1C(=O)NCc1ccccc1	none (no result: DAX1 inh-1)
CCOC(=O)c1c(C)oc2c1c1c(c3ccccc32)OCN(CCCC(=O)O)C1	ssDAF12 agonist 1.2, DAX1 inh-1 5.0, hcDAF12 agonist 8.9 | LXRb hcDAF ctr inactive | hcDAF12 ag 12
CN(C)CCNc1ncnc2c1ncn2[C@H]1CN(Cc2ccc3c(c2)OCO3)C[C@@H](CO)O1	none (no result: DAX1 inh-1)
Cc1c(C)n(Cc2ccc(-c3ccccc3C(=O)O)cc2)c2ccc(C(=O)N[C@@H](C)c3ccc(Br)cc3)cc12	none (no result: DAX1 inh-1)
COC(=O)C(C[N+](=O)[O-])C1=C(O)CC(C)(C)CC1=O (stereo not given)	none (no result: DAX1 inh-1)
CC(C)C[C@@H]1NC(=O)[C@H]2C[C@@]3(C)c4ccccc4N[C@H]3N2C1=O	none (no result: DAX1 inh-1)
COc1cccc(-n2c(SCC(=O)N3CCCCC3)nc3c([nH]c4ccccc43)c2=O)c1	hcDAF12 agonist 7.0 | LXRb hcDAF ctr inactive | hcDAF12 ag inactive
Oc1[nH]c2ccccc2c1N=Nc1ccccc1	hcDAF12 agonist 13.4 | LXRb hcDAF ctr inactive | hcDAF12 ag 14.0
Cc1nc2nc(-c3ccco3)nn2c(C)c1Cl	hcDAF12 agonist 6.8 | LXRb hcDAF ctr inactive | hcDAF12 ag inactive
Cc1c(CC(=O)N[C@H](C(=O)O)C(C)C)c(=O)oc2cc3c(cc12)CCC(C)(C)O3	hcDAF12 agonist 6.9 | LXRb hcDAF ctr inactive | hcDAF12 ag 6.6
Cc1ccc(NC(=O)C2COc3ccccc3O2)nc1 (stereo not given)	hcDAF12 agonist 9.5, hgDAF-12 ag 12 | LXRb hcDAF ctr inactive | hcDAF12 ag 9.4
CC(NC(=O)c1ccccc1NS(=O)(=O)c1ccc(CCC(=O)O)cc1)c1ccccc1 (stereo not given)	none
Cc1cccc(-c2nnc(SCC(=O)N3CCOCC3)o2)c1	hcDAF12 agonist 6.8 | LXRb hcDAF ctr inactive | hcDAF12 ag inactive
O=C(CCl)Nc1ccc(C(=O)NCC2COc3ccccc3O2)cc1 (stereo not given)	none (no result: DAX1 inh-1)
C=CCn1c(SCC(=O)N2CCN(c3ccccc3)CC2)nc2c([nH]c3ccccc32)c1=O	hcDAF12 agonist 9.4 | LXRb hcDAF ctr inactive | hcDAF12 ag inactive
CC1CCCCN1S(=O)(=O)c1ccc(C(=O)Nc2ccccc2-c2nc3ccccc3s2)cc1 (stereo not given)	hcDAF12 agonist 11 | LXRb hcDAF ctr inactive | hcDAF12 ag inactive
Cc1cc(=O)oc2cc(OCC(=O)N3CCc4ccccc4C3)ccc12	none
COc1ccc(CC(=O)Nc2ccc(NC(=O)c3ccccc3F)cc2)cc1	hcDAF12 agonist 9.8 | LXRb hcDAF ctr inactive | hcDAF12 ag inactive
CO[C@H]1C[C@@H](O[C@@H]2/C(C)=C/C[C@@H]3C[C@@H](C[C@]4(CC[C@H](C)[C@@H](C5CCCCC5)O4)O3)OC(=O)[C@@H]3C=C(C)/C(=N/O)[C@H]4OC/C(=C\C=C\[C@@H]2C)[C@]43O)O[C@@H](C)[C@H]1O	none (no result: ssDAF12 agonist, DAX1 inh-1, DAX1 inh-2, hcDAF12 agonist, hgDAF-12 ag)
O=C(Nc1ccccc1)c1cn(CCBr)cn1	ssDAF12 agonist 1.3, hcDAF12 agonist 6.8 | LXRb hcDAF ctr inactive | hcDAF12 ag inactive
O=S(=O)(Nc1nc2ccccc2nc1N1CCN(c2ccccc2)CC1)c1ccc(F)cc1	hcDAF12 agonist 8.3 | LXRb hcDAF ctr inactive | hcDAF12 ag inactive
CC(C)C(=O)Nc1ccc(NC(=O)c2ccccn2)cn1	hcDAF12 agonist 6.7 | LXRb hcDAF ctr inactive | hcDAF12 ag inactive
O=C(Nc1ccc2ccccc2c1)NC1CCCCN(Cc2cccc(Cl)c2)C1=O (stereo not given)	none (no result: DAX1 inh-1)
Nc1ccccc1Sc1c[nH]c2ccccc12	hcDAF12 agonist 6.8 | LXRb hcDAF ctr inactive | hcDAF12 ag inactive
COc1ccc(-c2cc(C(=O)N3CCCCCC3)no2)cc1	DAX1 inh-1 6.2, hcDAF12 agonist 7.6 | LXRb hcDAF ctr inactive | hcDAF12 ag inactive
